# Mcl1-Noxa inh – Mcl-1/Noxa binding inhibitors, primary screen, biochemical, TR-FRET, 1536-well | TR-FRET Mcl-1/Noxa peptide binding, 2 h | Induced myeloid leukemia cell differentiation protein Mcl-1 (Homo sapiens), Q07820 | AID 1022, 2008 | actives 1.5% (n = 220,000) | inhibition, % at 21.7 µM;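 active means compounds that cut the protein-peptide binding signal by more than 50% relative to plate controls in a single-dose test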;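 further: His-tagged Mcl-1 with rhodamine Noxa BH3 peptide and terbium anti-His antibody; 0% = Mcl-1 plus Noxa peptide wells and 100% = peptide-only wells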
# Target sequence (Q07820 whole entry, looked up): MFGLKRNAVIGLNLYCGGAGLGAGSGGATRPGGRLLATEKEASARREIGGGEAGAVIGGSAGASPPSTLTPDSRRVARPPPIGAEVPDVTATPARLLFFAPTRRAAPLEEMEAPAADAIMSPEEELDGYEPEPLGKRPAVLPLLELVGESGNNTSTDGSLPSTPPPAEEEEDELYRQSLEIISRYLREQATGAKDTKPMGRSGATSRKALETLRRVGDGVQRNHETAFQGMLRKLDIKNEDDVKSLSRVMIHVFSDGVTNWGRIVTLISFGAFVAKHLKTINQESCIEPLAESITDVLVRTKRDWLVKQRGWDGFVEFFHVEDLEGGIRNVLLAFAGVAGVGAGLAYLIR
# MCL1 BIM primary – inhibitors of MCL1 binding to BIM-BH3, primary screen, biochemical, fluorescence polarization; Induced myeloid leukemia cell differentiation protein Mcl-1 (Homo sapiens), Q07820; GST-MCL1 / FITC-Bim-BH3 fluorescence polarization; inhibition, % at 10.9 µM; actives 0.68% (n = 320,000); AID 2057, 2009;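 active means inhibition above the mean inhibition of all tested compounds plus 3 SD, set per campaign, cut at about 40% in these data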;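 further: 0% = DMSO wells and 100% = unlabeled Bim-BH3 peptide control; higher means more loss of mP so more displacement of Bim peptide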
# Mcl1-Bid inh – Mcl-1/Bid binding inhibitors, primary screen, biochemical, TR-FRET, 1536-well | TR-FRET Mcl-1/Bid-Dy647 peptide binding | inhibition, % at 21.7 µM | actives 0.97% (n = 220,000);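 active means compounds that cut the binding signal by more than half at the single screening dose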;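 further: His-tagged Mcl-1 with europium anti-His antibody binding Bid BH3 peptide; 0% = Mcl-1 plus peptide wells and 100% = peptide-only wells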
# Bcl-xL primary – inhibitors of human Bcl-xL, primary screen, biochemical, fluorescence polarization, HTS; actives 0.7% (n = 320,000); inhibition, % at 10.9 µM; GST-Bcl-xL / FITC-Bim BH3 peptide fluorescence polarization; Bcl-2-like protein 1 (Homo sapiens), Q07817; AID 2129, 2009;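 active means inhibition above the mean of all tested compounds plus 3 SD, cutoff set per campaign, cut at about 30% in these data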;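 further: 0% = DMSO wells and 100% = unlabeled Bim-BH3 peptide competitor; inhibitors lower millipolarization by displacing the labeled peptide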
# Target sequence (Q07817 whole entry, looked up): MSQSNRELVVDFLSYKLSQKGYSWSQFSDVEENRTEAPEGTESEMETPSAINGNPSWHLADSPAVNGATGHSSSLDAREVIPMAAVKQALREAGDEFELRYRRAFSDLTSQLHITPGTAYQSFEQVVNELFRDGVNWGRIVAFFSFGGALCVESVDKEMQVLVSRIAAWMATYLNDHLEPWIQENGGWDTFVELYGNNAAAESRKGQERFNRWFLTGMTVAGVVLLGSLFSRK
# Mcl-1 Bim block – inhibitors of Bim peptide binding to Mcl-1, primary screen, biochemical, bead-based flow cytometry, multiplex; Induced myeloid leukemia cell differentiation protein Mcl-1 (Homo sapiens), Q07820; actives 0.1% (n = 190,000); inhibition, % at 10 µM; Bim peptide-Mcl-1 binding; in the data active means inhibition above about 40%;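 further: 0% = no compound tracer wells and 100% = peptide blocker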
# GLD-1 RNA inh – GLD-1/TGE RNA complex disruptors, primary screen, biochemical, fluorescence polarization. Female germline-specific tumor suppressor gld-1 (Caenorhabditis elegans), Q17339. purified GLD-1 + fluorescein TGE RNA. inhibition, % at 5.96 µM. actives 0.44% (n = 320,000). AID 2280, 2010;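 active means percent inhibition above a per-plate cutoff, the plate mean of test compounds plus 3 SD, cut at about 30% in these data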;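 further: 0% = DMSO wells with GLD-1 and probe and 100% = wells lacking GLD-1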
# * = called active by the depositor; . = no result given. Compounds with a hit are over-represented: about 2.3% of the library has one in this group of screens.
SMILES,Mcl1-Noxa inh,MCL1 BIM primary,Mcl1-Bid inh,Bcl-xL primary,Mcl-1 Bim block,GLD-1 RNA inh
Cc1ccc(NC(=O)c2ccc(Cl)c(N3C(=O)C=CC3=O)c2)cc1,57*,16,29,13,-8,6
CN(C(=O)c1ccc(Br)o1)C1CCCCC1,.,4,.,6,.,2
CCOc1ccc(S(=O)(=O)N(C(=O)c2ccco2)c2cc3sc(=O)oc3c3ccccc23)cc1,24,38,-12,14,-3,-3
CCOc1ccc(CNC(=O)CN2C(=O)CSc3ccc(S(=O)(=O)N4CCOCC4)cc32)cc1OC,.,2,.,2,.,1
Cc1cccc(NC(=O)CCS(=O)(=O)c2ccc3c(c2)NC(=O)CS3)n1,.,35,.,31*,.,23
O=[N+]([O-])c1cc(-c2ccc(/C=N/c3nc4ccccn4c3-c3ccco3)o2)ccc1Cl,65*,30,65*,25,1,26
Cn1c(SCC(=O)N/N=C/C=C\c2ccco2)nc2ccccc21,24,29,-37,12,2,3
COc1ccc(/C=N/NC(=O)c2ccc(NC(=O)c3cccc([N+](=O)[O-])c3)cc2)c(OC)c1,67*,10,28,-1,0,3
Cc1cccc(-c2oc3ccc(-c4ccc5c(c4)OCO5)cc3c2C(=O)OCc2ccc(O)cc2)c1,.,10,.,8,.,2
Cc1cccc2[nH]c(CCNC(=O)C3CCC(=O)N(CCc4cccc(F)c4)C3)nc12 (centres undefined),.,0,.,4,.,6
Oc1ccc(NC(=S)N=Nc2c(O)[nH]c3ccc(Br)cc23)cc1,57*,.,-22,.,3,.
O=C1CC(=O)c2c1cccc2[N+](=O)[O-],101*,.,12,.,.,.
CCc1c(C(=O)N2CCCN(C)CC2)csc1C,.,-9,.,1,.,4
O=c1[nH]c(/C=C/c2ccccc2[N+](=O)[O-])nc2ccccc12,4,0,54*,-1,-10,5
O=C(CSc1nnc(Cc2ccccc2)o1)N1CCc2ccccc21,13,5,-15,1,1,4
COc1ccc(-c2cnc(N)nc2-c2ccc(OCc3ccccc3)cc2O)cc1,9,2,-5,4,.,5
Cc1noc(C)c1S(=O)(=O)N1CCCN(C(=O)/C=C/c2ccccc2F)CC1,.,-5,.,0,.,2
CC12CCC(C(=O)Nc3ccccc3N3CCOCC3)(CC1=O)C2(C)C (centres undefined),4,4,-8,-1,1,2
CCCCn1c(NCc2cccs2)nc2ccccc21,51*,2,-9,-1,0,12
CC(=O)Oc1ccc(C2OC(=O)c3ccccc3N2C(C)=O)cc1 (centres undefined),-14,0,-4,3,0,0
NC(=O)N1CCN(C(=O)c2ccco2)CC1,9,5,70*,5,-1,4
O=C(CCSCCC(=O)NCc1ccco1)NCc1ccco1,54*,21,-12,14,-4,5
C#CCN(Cc1ccccc1)S(=O)(=O)C=C,.,11,.,5,.,-5
Cc1ccc(S(=O)(=O)NC(C)C(=O)NC(C)c2cccs2)cc1 (centres undefined),.,0,.,0,.,0
N#Cc1c(NC(=O)CSc2nnc(-c3ccco3)n2-c2ccccc2)sc2c1CCC2,45,-3,-29,-2,-1,-2
SMILES,Mcl1-Noxa inh,MCL1 BIM primary,Mcl1-Bid inh,Bcl-xL primary,Mcl-1 Bim block,GLD-1 RNA inh
COc1ccc(C(=O)CSc2nnc(-c3ccco3)c(-c3ccco3)n2)cc1,90*,.,54*,.,1,.
O=C(OCCN1C(=O)c2cccc3c(N4CCOCC4)ccc(c23)C1=O)c1ccccc1Cl,-145,-9,-12,25,2,19
C(=C\c1ccco1)/c1ccc2ccccc2n1,74*,18,-87,15,.,5
C=CSc1sc(Cl)c(N(CC)CC)c1[N+](=O)[O-],52*,26,-55,9,-1,-1
Cc1ccc(OCC(O)CN2CCN(c3ccccn3)CC2)c(C)c1 (centres undefined),51*,3,27,4,0,-1
O=C1C=C(c2ccc3[nH]ccc3c2)C[C@@H](c2ccc(Cl)cc2)C1,.,-2,.,-3,.,0
CC(=O)c1ccc2c3c(cccc13)C(=O)N(c1c(C)nn(C)c1C)C2=O,14,-19,-44,11,4,8
CCn1cc(/C=C/C(=O)Nc2ccn(Cc3c(F)c(F)cc(F)c3F)n2)cn1,54*,11,7,7,-8,1
Cc1cc(SCC(=O)N/N=C/c2ccc(O)cc2O)nc2ccccc12,.,13,.,2,.,-5
CN(CCOC(=O)C1c2ccccc2Oc2ccccc21)C(C)(C)C,12,0,97*,3,0,6
CCCCCCn1cnc2c(c1=O)c1nc3ccccc3nc1n2/N=C/c1ccco1,39,.,58*,.,-1,.
C#CCOCCOCCOCCNc1nc(N2CCN(C(=O)[C@H](CCCCN)n3cc([C@@H](N)CO)nn3)CC2)nc(N2CCN(C(=O)[C@H](Cc3cc4ccccc4[nH]3)n3cc([C@@H](N)Cc4ccc(O)cc4)nn3)CC2)n1,35,10,43,6,-3,-7
COc1ccc2c(c1)cc(C(=O)N[C@@H](Cc1ccccc1)C(=O)N[C@@H](C)C(=O)O)n2C,.,3,.,1,.,1
COc1cc(/C=C(\C#N)c2nc3ccccc3[nH]2)cc(OC)c1O,72*,-95,-23,-56,5,-154
Cc1ccc(-n2c(C)n[nH]c2=S)cc1C,12,-8,97*,4,-7,-4
COC(=O)[C@@]1(Cc2ccc(F)cc2)[C@H]2c3cc(C(=O)N4CCCC4)n(CCc4ccc(O)c(O)c4)c3C[C@H]2CN1C(=O)c1ccccc1,65*,12,-7,12,17,14
CC(C)OC(=O)C[N+](C)(C)CCN1C(=O)C2C(c3ccccc3)C=CC(c3ccccc3)C2C1=O (centres undefined),0,14,-14,0,1,55*
CSCc1ccc(C(=O)NC(C)c2cnn(-c3ccccn3)c2C)o1 (centres undefined),.,6,.,4,.,3
O=C(c1cc(=O)c2ccccc2o1)N1CCN(c2ccccc2F)CC1,10,-4,-12,2,41*,0

# Screening data (PubChem)
